Screening results deposited in PubChem by National Center for Advancing Translational Sciences (NCATS).
This is a sample that favours compounds with a hit; in the whole collection about 12% have one here.
Sfp inh = blocks B. subtilis Sfp PPTase activity | Biochemical Sfp PPTase activity, qHTS | Potency, µM, for inactives: largest response in the series, negative = inhibition, usual class: inhibitors | 3.5% of 310,000 active | AID 1490;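 further: the enzyme is Sfp with the accession as filed and its product quenches rhodamine fluorescence; 0% = enzyme reaction without inhibitor and -100% = no enzyme wells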
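Fluorescence-quenching assay with 15 nM Sfp, 5 uM rhodamine-CoA and 12.5 uM BHQ-2-labelled ybbR peptide in pH 7.6 Hepes/MgCl2 buffer. Enzyme was pre-incubated with compound for 15 min at room temperature. Rate was taken from the 30-min fluorescence change (525/598 nm).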
JMJD2A Tudor inh = JMJD2A Tudor domain (human) inhibition; O75164; AlphaScreen JMJD2A-Tudor / H3K4me3 peptide binding; Potency, µM (top dose mostly 114 µM), inactives show at the highest dose activity change, negative = inhibition, hits mostly inhibitors; 4.4% of 390,000 active; AID 504339; further: on the % scale 0 is the no-effect control and ±100 the full control effect; nearly all actives have a fitted effect of over 50% in size
G9a block = inhibitors of human histone lysine methyltransferase G9a | G9a H3K9 monomethylation, AlphaScreen, 2 h | Potency, µM (titrated, usually from 102 µM), for inactives: at the top dose activity, negative = inhibition, most hits filed as inhibitors | 8.8% of 350,000 active | AID 504332; further: on the % scale 0 is the no-effect control and ±100 the full control effect; nearly all actives have a fitted effect of over 75% in size
Target sequence (Q96KQ7 913-1193 limits assumed): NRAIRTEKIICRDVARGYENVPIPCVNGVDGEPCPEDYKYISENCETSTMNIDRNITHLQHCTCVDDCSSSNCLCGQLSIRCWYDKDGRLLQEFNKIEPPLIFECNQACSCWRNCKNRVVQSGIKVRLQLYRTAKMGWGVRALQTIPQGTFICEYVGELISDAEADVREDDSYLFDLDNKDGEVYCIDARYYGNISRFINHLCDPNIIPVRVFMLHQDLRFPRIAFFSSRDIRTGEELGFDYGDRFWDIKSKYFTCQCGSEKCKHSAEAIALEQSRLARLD
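Using a bead-based AlphaScreen, monomethylated H3K9 product from 2 h room-temperature reactions (G9a 20 nM, peptide 500 nM, SAM 20 uM) was detected with 0.5 ug/mL rabbit anti-H3K9me1 antibody.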
HP1b chromo inh = blocks HP1-beta chromodomain binding to methylated histone tails. AlphaScreen HP1-beta / biotin-H3K9me3 peptide binding. Potency, µM (titrated, usually from 114 µM), without a hit: top-dose activity change, negative = inhibition, actives largely listed as inhibitors. 0.56% of 390,000 active. AID 540317; further: nearly all actives have a fitted effect of over 70% in size
Target sequence (P83916 whole entry, looked up): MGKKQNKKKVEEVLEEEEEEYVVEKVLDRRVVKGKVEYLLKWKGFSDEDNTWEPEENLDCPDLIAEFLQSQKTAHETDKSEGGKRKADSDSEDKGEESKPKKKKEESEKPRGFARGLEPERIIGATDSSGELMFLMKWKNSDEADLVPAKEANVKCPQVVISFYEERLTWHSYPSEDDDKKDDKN
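AlphaScreen: HP1-beta (50 nM) preformed 30 min with biotin-H3(1-18)K9me3 peptide (50 nM) in PBS pH 7.4, 0.01% Tween-20. Compound added for 30 min at RT, then streptavidin donor/nickel chelate acceptor beads (10 ug/mL) for 30 min.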
L3MBTL1 block = L3MBTL1 (human) inhibition; Q9Y468; AlphaScreen L3MBTL1–H3K9me1 peptide binding; Potency, µM (series often up to 57.1 µM), for the others: at the top dose activity, negative = inhibition, actives largely listed as inhibitors; 0.66% of 230,000 active; AID 485360; further: on the % scale 0 is the no-effect control and ±100 the full control effect; nearly all actives have a fitted effect of over 60% in size
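First, the protein-peptide complex forms for 30 min at room temperature (L3MBTL1 50 nM, biotinylated H3K9me1 peptide 75 nM). Next, compounds are pin-transferred and incubated 30 min. Finally, AlphaScreen beads are added and read after 30 min.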
BAZ2B block = inhibitors of human BAZ2B bromodomain; Q9UIF8; AlphaScreen BAZ2B-H3K14Ac peptide displacement; Potency, µM (top dose mostly 114 µM), for the others: top-dose activity change, negative = inhibition, hits mostly inhibitors; 4.4% of 360,000 active; AID 504333; further: on the % scale 0 is the no-effect control and ±100 the full control effect; nearly all actives have a fitted effect of over 60% in size
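BAZ2B (50 nM) with biotin-H3(5-23)K14Ac peptide (50 nM) in PBS pH 7.4, 0.01% Tween-20, preformed 30 min, then compound 30 min at room temperature; top concentration 110uM. AlphaScreen streptavidin donor/nickel chelate acceptor beads (10 ug/mL final), 20 min dark, signal read.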
* = called active by the depositor; ? = inconclusive; . = no result shown; ! = not confirmed by another sample; [ ] = remark or other dose. The call rests on the fitted dose curve; in most records, active means well fitted curve in the direction sought with a large enough effect; inconclusive means small, poorly fitted or top-dose-only effect, or another doubt; inactive means no such curve, though single readings can be large; an effect the other way counts as inactive or inconclusive. Potency means the concentration at half of the fitted maximal effect.

SMILES	Sfp inh	JMJD2A Tudor inh	G9a block	HP1b chromo inh	L3MBTL1 block	BAZ2B block
Oc1c(C(c2ccccc2)N2CCOCC2)ccc2ccccc12 (stereo unspecified)	.	10µM*	.	14.1µM*	.	.
Cn1c(SCc2nc3ccccc3[nH]2)nnc1-c1cccnc1	8.4%	-8.1%	-0.3%[59 µM]	33.2%	-8.9%	-22.3%
Clc1ccc(N2CCN(c3ncnc4c3nc3n4CCCC3)CC2)cc1	.	-10.2%	-28.4%[59 µM]	8.3%	.	-3.0%
CC1=C(C#N)C(=O)N(C2CCS(=O)(=O)C2)C(=O)/C1=C\c1ccc(C)o1 (stereo unspecified)	12.6µM*	.	20µM*	.	14.1µM*	44.7µM*
COc1cccc(Nc2nnc(SCN3C(=O)c4ccccc4C3=O)s2)c1	11.2%	-8.2%	?	37.4%	4.7%	0.7%
N#C/C(=C/c1cn(CC(=O)O)c2ccccc12)C(=O)NCc1ccccc1	11.0%	-3.8%	56.2µM*	34.4%	2.8%	?
Cn1c(SCc2n[nH]c(=S)o2)nnc1-c1ccccc1	-12.9%	?	?	29.9%	4.1%	1.3%
COc1ccc2oc(C(=O)Nc3ccc(N4CCOCC4)cc3)c(C)c2c1	.	?	50.1µM*	-14.7%	?	50.1µM*
Cc1ccc(N/N=C(\C#N)C(N)=S)c(C)c1	?	44.7µM*	10µM*	?	-6.7%	?
COC(=O)[C@@H]1CC[C@H](C)[C@@H](c2ccc(C)cc2)N1C(=O)c1ccc(/C=N/O[C@@H](C)CN2CCCCc3nc(C)c(C)cc32)cc1	25.1µM*	.	31.6µM*	.	-9.5%	19.1%
Oc1c(Br)cc(Br)cc1CNc1cnc2ccccc2c1	-17.0%	?	.	4.9%	9.2%	?
COc1ccc(C=NNC(=O)CCCCC(=O)NN=Cc2ccc(OC)cc2)cc1	.	-15.2%	.	39.6%	.	.
CCn1c(-c2cccnc2)n[nH]c1=S	89.1µM*	22.4µM*	27.2%[0.501 µM]	14.2%	-4.3%	?
O=C(CCCn1c(=S)[nH]c2ccsc2c1=O)NCCc1ccccc1	2.0%	7.0%	10µM*	39.8%	.	-1.1%
Cc1ccc(-c2csc(Nc3ccc(S(N)(=O)=O)cc3)n2)o1	10µM*	56.2µM*	4.47µM*	?	-11.7%	44.7µM*
O=C(O)c1ccc2c(c1)OCO2	10.3%	.	.	.	.	.
O=C1CCC(=O)c2oc3ccccc3c2N1	11.9%	-8.8%	8.6%	20.7%	-5.3%	-3.8%
COc1cc(CNCc2ccco2)cc(OC)c1O	7.6%	-6.2%	70.8µM*	34.7%	0.9%	-4.4%
COCCn1c(=O)[nH]c2cc(C(=O)Nc3nnc(C)s3)ccc21	-9.3%	-12.4%	79.4µM*	-2.6%	.	2.7%
Cc1ccc(NC(=O)CCn2nc(C)c(S(=O)(=O)N3CCCCC3)c2C)cc1Cl	.	-6.3%	-0.4%[12.7 µM]	36.6%	.	-2.9%
COc1cc(-c2cc(C(=O)Nc3ccc(S(=O)(=O)NCc4ccco4)cc3)c3ccccc3n2)cc(OC)c1OC	4.2%	-16.4%	-39.1%[59 µM]	11.8%	-10.5%	-2.4%
Cc1sc(NC(=O)/C=C/c2ccco2)c(C(=O)O)c1C	-21.9%	-6.0%	44.7µM*	8.7%	?	?
Brc1ccc(/C=N/Nc2nc3ccccc3o2)cc1	-2.0%	-14.2%	28.2µM*	44.5%	.	-27.3%
CCOc1ccccc1-c1c2cc(O)c(=O)cc-2oc2cc(O)c(O)cc12	31.6µM*	1µM*	10µM*	-90.5%	1.26µM*	7.08µM*
O=C(COc1ccccc1-c1ccccc1)NCc1ccco1	89.1µM*	-26.6%	-31.3%	24.3%	-19.6%	.
SMILES	Sfp inh	JMJD2A Tudor inh	G9a block	HP1b chromo inh	L3MBTL1 block	BAZ2B block
CCCC[C@H](O)c1ccccc1	21.4%	.	-17.9%[12.7 µM]	.	.	.
O=C(CN1C(=O)NC2(CCCCC2)C1=O)Nc1cc(C(F)(F)F)ccc1N1CCCCC1	.	-9.0%	-5.0%[0.501 µM]	24.1%	2.0%	-5.1%
COC(=O)c1ccc(NC(=O)CCc2c(C)nn(-c3ccc(N4CCCCC4)nn3)c2C)cc1	.	?	-1.2%[59 µM]	46.5%	.	-34.0%
Cc1ccc(-c2nc3cnccn3c2Nc2ccc3c(c2)OCO3)cc1	?	50.1µM*	39.8µM*	?	-46.7%	39.8µM*
O=C(c1ccc([N+](=O)[O-])cc1[N+](=O)[O-])N1CCc2ccccc21	3.5%	-29.2%	.	4.5%	-10.9%	?
Cc1cc2[nH]c(=O)c(=O)[nH]c2cc1S(=O)(=O)N(C)C1CCCCC1	9.3%	3.55µM*	.	35.7%	-1.2%	0.9%
NCCCCNCCCN	?	-1.4%	10.6µM*!	37.9%	.	6.7%
CCOC(=O)c1cnc2ccc(C)cc2c1Nc1ccc(N2CCOCC2)cc1	-18.6%	28.2µM*	39.8µM*	22.4µM*	?	35.5µM*
CCN(C/C=C/C#CC(C)(C)C)Cc1cccc(OCc2cc(-c3ccsc3)cs2)c1	13.3%	.	.	.	.	.
C[N+]1(CCCCCCC(=O)/C=N/O)CCCCCC1	1.3%	-5.9%	14.1µM*	22.3%	.	-28.0%
CC(/C=C1\SC(=S)N(NC(=O)c2cccc(O)c2)C1=O)=C\c1ccccc1	?	22.4µM*	8.91µM*	?	-23.0%	11.2µM*
Cc1ccc(S(=O)(=O)N2CCN(C(=O)CN3C(=O)NC4(CCOc5ccccc54)C3=O)CC2)cc1 (stereo unspecified)	1.7%	-7.4%	56.2µM*	32.9%	.	1.2%
Cc1ccc2oc(C(=O)NCC(c3ccc(Cl)cc3)N3CCOCC3)c(C)c2c1 (stereo unspecified)	.	-25.2%	-1.5%[59 µM]	51.3%	.	-22.4%
Cc1ccc(-c2cc(C3C4C=CCCC4(C)C(=O)N3Cc3ccccc3)ccc2F)cc1 (stereo unspecified)	-22.9%	-20.0%	.	5.9%	.	.
O=C1c2ccccc2C2=Nc3ccccc3SC(c3cccc(F)c3)C12 (stereo unspecified)	10.3%	22.4µM*	?	28.2µM*	-29.0%	28.2µM*
O=C(NCCCN1CCN(c2ccccc2F)CC1)c1sc2ncccc2c1-n1cccc1	.	?	-39.8%[59 µM]	6.1%[57 µM]	.	?
Cc1ccc(NC(=O)CN2C(=O)CCc3cc(S(=O)(=O)N4CCCCC4)ccc32)cc1N(C)C	.	?	4.3%[12.7 µM]	0.7%	.	?
CCCCC1OC2(C)OC(=N)C1(C#N)C(C#N)(C#N)C2c1ccccc1 (stereo unspecified)	21.2%	-15.2%	44.7µM*	17.8%	-2.4%	1.6%
CC(C)N(Cc1ccccc1)C(=O)Cn1ncc2c3ccccc3n(Cc3ccccc3)c2c1=O	.	-7.7%	-19.7%[59 µM]	32.2%	.	-1.9%
CCC(C)NC(=O)CN1C(=O)c2cccnc2Sc2ccccc21 (stereo unspecified)	.	0.7%	3.4%[59 µM]	66.9%	.	-33.0%
